# Test results published in the supplement of paper PMC3414501.
# Structures can show the parent of a compound that is named as a salt. Unmarked numbers belong to inactive results. Rule as the data show it: active = 2 or more and inactive = the rest.
# Tested on: S. cerevisiae BY4741 (wild-type), vegetative growth in YPD
# Assay: growth sensitivity score (doubling time z-score vs DMSO controls); higher = slower growth, strongly negative scores also mark growth inhibition (complete suppression), active = hit call of the paper
# In short: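 Yeast (Saccharomyces cerevisiae BY4741 and AD1-9) was grown in rich medium in microtiter plates from a starting OD600 of 0.065, with optical density read every 15 min over 24 hours. The growth sensitivity score was the difference between compound and solvent-only means, divided by the solvent-only standard deviation. Every experiment had eight solvent-only wells.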
row,Compound,growth sensitivity score
1,"NC1CCN(c2cccc(Cl)n2)CC1 (stock concentration (mM, diluted 1:100): 10)",-0.16
2,"O=C1[C@H]2CCCC[C@H]2C(=O)N1CCCCN1CCN(c2nsc3ccccc23)CC1 [Perospirone hydrochloride] (stock concentration (mM, diluted 1:100): 9.4)",3.13 (active)
3,"COCC1=C(C(=O)OC(C)OC(=O)OC(C)C)N2C(=O)[C@@H](NC(=O)/C(=N\OC)c3csc(N)n3)[C@H]2SC1 (stereo partly specified) [Cefpodoxime proxetil] (stock concentration (mM, diluted 1:100): 7.7)",-1.13
4,"CC(=O)NCCCCCCNC(C)=O [Hexamethylene bisacetamide] (stock concentration (mM, diluted 1:100): 10)",1.69
5,"NC(N)=Nc1nc(CSCC/C(N)=N/S(N)(=O)=O)cs1 [Famotidine] (stock concentration (mM, diluted 1:100): 10)",-0.98
6,"CNCC[C@@H](Oc1ccccc1C)c1ccccc1 [Atomexetine hydrochloride] (stock concentration (mM, diluted 1:100): 8.7)",0.06
7,"COc1cc(N)c(Cl)cc1C(=O)NC1CCN(CCCOc2ccc(F)cc2)CC1OC (stereo unspecified) [Cisapride] (stock concentration (mM, diluted 1:100): 10.5)",1.35
8,"CC[N+](C)(CC)CCOC(=O)C(O)(c1ccccc1)C1CCCCC1 (stereo unspecified) [Oxyphenonium bromide] (stock concentration (mM, diluted 1:100): 10)",0.39
9,"CC(C)NCC(O)COc1ccc(COCCOC(C)C)cc1 (stereo unspecified) [Bisoprolol fumarate] (stock concentration (mM, diluted 1:100): 8.5)",0.65
10,"CC(=O)[C@]1(O)Cc2c(O)c3c(c(O)c2[C@@H](O[C@H]2C[C@H](N)[C@H](O)[C@H](C)O2)C1)C(=O)c1ccccc1C3=O [Idarubicin hydrochloride] (stock concentration (mM, diluted 1:100): 9.3)",128 (active)
11,"COC(=O)C1=C(C)NC(C)=C(C(=O)OC2CCCN(Cc3ccccc3)C2)C1c1cccc([N+](=O)[O-])c1 (stereo unspecified) [Benidipine hydrochloride] (stock concentration (mM, diluted 1:100): 6)",1.95
12,"O=c1c(-c2ccccc2)c1-c1ccccc1 [Diphenylcyclopropenone] (stock concentration (mM, diluted 1:100): 10)",39.9 (active)
13,"CC(Oc1c(Cl)cccc1Cl)C1=NCCN1 (stereo unspecified) [Lofexidine hydrochloride] (stock concentration (mM, diluted 1:100): 10)",0.09
14,"Clc1cccc(Cl)c1NC1=NCCN1 [Clonidine] (stock concentration (mM, diluted 1:100): 10)",-1.97
15,"O=C(O)COCCN1CCN([C@H](c2ccccc2)c2ccc(Cl)cc2)CC1 [Levocetirizine] (stock concentration (mM, diluted 1:100): 10.7)",-0.8
16,"C=CC1=C(C(=O)O)N2C(=O)[C@@H](NC(=O)/C(=N\OCC(=O)O)c3csc(N)n3)[C@H]2SC1 [Cefixime trihydrate] (stock concentration (mM, diluted 1:100): 10)",-0.62
17,"C[N+]1(C)CCC(OC(=O)C(O)(c2ccccc2)C2CCCC2)C1 (stereo unspecified) [Glycopyrrolate] (stock concentration (mM, diluted 1:100): 10)",-0.04
18,"Cc1cccc(Nc2ccncc2S(=O)(=O)NC(=O)NC(C)C)c1 [Torasemide] (stock concentration (mM, diluted 1:100): 9.9)",-0.66

row,Compound,growth sensitivity score
1,"Cc1c(O)c(=O)ccn1C [Deferiprone] (stock concentration (mM, diluted 1:100): 10)",0.2
2,"CC1CNc2c(cccc2S(=O)(=O)N[C@@H](CCCNC(=N)N)C(=O)N2CC[C@@H](C)C[C@@H]2C(=O)O)C1 (stereo partly specified) [Argatroban] (stock concentration (mM, diluted 1:100): 10.1)",-0.6
3,"O=c1[nH]cnc2c1ncn2[C@H]1CC[C@@H](CO)O1 [Didanosine] (stock concentration (mM, diluted 1:100): 10.1)",-1.9
4,"Cc1[nH]cnc1CN1CCc2c(c3ccccc3n2C)C1=O [Alosetron hydrochloride] (stock concentration (mM, diluted 1:100): 8.9)",3.01 (active)
5,"C[C@@H]1C[C@H]2[C@@H]3CCC4=CC(=O)C=C[C@]4(C)[C@@]3(F)[C@@H](O)C[C@]2(C)[C@H]1C(=O)CO [Desoximetasone] (stock concentration (mM, diluted 1:100): 10)",1.97
6,"NC1CCN(c2nc3c(cc2F)c(=O)c(C(=O)O)cn3-c2ccc(F)cc2F)C1 (stereo unspecified) [Tosufloxacin tosylate] (stock concentration (mM, diluted 1:100): 7)",-0.39
7,"CN(C)CCN(Cc1ccccc1)c1ccccn1 [Tripelennamine hydrochloride] (stock concentration (mM, diluted 1:100): 10)",1.04
8,"CN1[C@@H]2CC[C@H]1C[C@@H](OC(=O)c1c[nH]c3ccccc13)C2 [Tropisetron hydrochloride] (stock concentration (mM, diluted 1:100): 7.7)",-0.89
9,"CCCc1nc(C)c2c(=O)nc(-c3cc(S(=O)(=O)N4CCN(CC)CC4)ccc3OCC)[nH]n12 [Vardenafil citrate] (stock concentration (mM, diluted 1:100): 7.2)",-0.19
10,"CC(C)/N=c1\cc2n(-c3ccc(Cl)cc3)c3ccccc3nc-2cc1Nc1ccc(Cl)cc1 [Clofazimine] (stock concentration (mM, diluted 1:100): 10)",61.3 (active)
11,"CC[C@H]1OC(=O)[C@H](C)[C@@H](O[C@H]2C[C@@](C)(OC)[C@@H](O)[C@H](C)O2)[C@H](C)[C@@H](O[C@@H]2O[C@H](C)C[C@H](N(C)C)[C@H]2O)[C@](C)(OC)C[C@@H](C)C(=O)[C@H](C)[C@@H](O)[C@]1(C)O [Clarithromycin] (stock concentration (mM, diluted 1:100): 10)",1.37
12,"C[C@]12CC[C@@H]3c4ccc(O)cc4CC[C@H]3[C@@H]1CC[C@@H]2O [Beta-Estradiol] (stock concentration (mM, diluted 1:100): 10)",3.35 (active)
13,"CN(CCO)CC(O)Cn1cnc2c1c(=O)n(C)c(=O)n2C (stereo unspecified) [Xanthinol nicotinate] (stock concentration (mM, diluted 1:100): 10)",-1.14
14,"CC(=O)O[C@H]1C[C@@H]2CC[C@@H]3[C@H](CC[C@@]4(C)[C@H]3C[C@H]([N+]3(C)CCCCC3)[C@@H]4OC(C)=O)[C@@]2(C)C[C@@H]1N1CCCCC1 [Vecuronium bromide] (stock concentration (mM, diluted 1:100): 10)",0.21
15,"CO[C@H]1/C=C/O[C@@]2(C)Oc3c(C)c(O)c4c(c3C2=O)C2=NC3(CCN(CC(C)C)CC3)NC2=C(NC(=O)/C(C)=C\C=C\[C@H](C)[C@H](O)[C@@H](C)[C@@H](O)[C@@H](C)[C@H](OC(C)=O)[C@@H]1C)C4=O [Rifabutin] (stock concentration (mM, diluted 1:100): 10)",0.72
16,"COc1ccc2[nH]c([S+]([O-])Cc3ncc(C)c(OC)c3C)nc2c1 (stereo unspecified) [Omeprazole] (stock concentration (mM, diluted 1:100): 10)",0.39
17,"CC=CC(=O)N(CC)c1ccccc1C [Crotamiton] (stock concentration (mM, diluted 1:100): 10.3)",-0.07
18,"O=C(CCNNC(=O)c1ccncc1)NCc1ccccc1 [Nialamide] (stock concentration (mM, diluted 1:100): 10)",0.19
